Assay results: ChEMBL document CHEMBL3433997, “St. Jude Leishmania screening dataset” (2016)

The molecules below were run against Solute carrier family 2, facilitated glucose transporter member 1 (Homo sapiens) (UniProt P11166) (assay: ST_JUDE_LEISH: Cytotoxicity at 2uM final concentration against transgenic Leishmania Mexicana promastigotes LmGLUT1 that are glucose transport deficient and complemented with the human glucose transporter GLUT1. Activity is measured by DNA content using SYBR green in vitro).
Type: functional

Chain of Solute carrier family 2, facilitated glucose transporter member 1 (Homo sapiens) (P11166 whole entry): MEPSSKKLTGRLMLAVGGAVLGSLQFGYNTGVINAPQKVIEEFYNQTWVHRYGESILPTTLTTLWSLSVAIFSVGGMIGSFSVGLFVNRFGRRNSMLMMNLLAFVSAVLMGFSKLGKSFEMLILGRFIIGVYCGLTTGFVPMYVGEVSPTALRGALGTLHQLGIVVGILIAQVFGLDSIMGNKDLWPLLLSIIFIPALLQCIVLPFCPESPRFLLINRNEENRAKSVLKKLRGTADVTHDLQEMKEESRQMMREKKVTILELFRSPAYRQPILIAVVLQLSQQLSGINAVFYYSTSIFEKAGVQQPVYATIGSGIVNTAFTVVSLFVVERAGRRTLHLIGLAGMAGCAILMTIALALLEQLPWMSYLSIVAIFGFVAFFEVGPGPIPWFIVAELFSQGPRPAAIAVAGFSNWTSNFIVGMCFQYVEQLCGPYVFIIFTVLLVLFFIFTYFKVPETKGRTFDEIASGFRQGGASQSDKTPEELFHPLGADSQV

Row | Compound | inhibition
1 | CCOC(=O)C(=CNc1ccc(Cc2cnc(N)nc2N)cc1CC)C(=O)OCC | 2.65%
2 | CN1CCN(CCCNCc2ccccc2-c2cccc(CNCc3ccc4c(c3)OCO4)c2)CC1 | -1.31%
3 | Cc1cc2ncn(-c3ccnc(N4CCN(CCCN5CCCC5)CC4)n3)c2cc1C | 4.77%
4 | COc1cccc(C(=O)Nc2sc3c(c2C(N)=O)CCCC3)c1OC | 0.25%
5 | O=C(/C=C/c1ccc(Cl)c(Cl)c1)NCCCCCN1CC[C@H](NC(=O)c2ccc3c(c2)OCO3)C1 | 5.7%
6 | O=C(Cc1cccc(O)c1)Nc1ccc(-c2cccc(-c3nc4cc(C(F)(F)F)ccc4[nH]3)c2)cc1 | -0.18%
7 | COc1cc2nc(Nc3ccc(N4CCOCC4)cc3)nc(N)c2cc1OC | 0.99%
8 | O=S(=O)(Nc1ccc(CCN2CCC(N3CCCCC3)CC2)cc1)c1ccc2ccccc2c1 | 4.91%
9 | N#Cc1ccc(-c2ccc(C(=O)NCCCCN3CCC(n4cnc5ccccc54)CC3)cc2)cc1 | 3.46%
10 | OCCCCCCNc1ccnc2[nH]c3ccc(I)cc3c12 | 8.64%
11 | COc1ccc(-c2nc3ccc(C)nc3nc2-c2ccc(OC)cc2)cc1 | 5.17%
12 | CCN(CC)CCCN(CCCN(CC)CC)c1cc(C)nc(Nc2ccc3cc(Br)ccc3c2)n1 | 1.34%
13 | O=c1ccc(CNc2nc(NCCc3ccccc3)nc3ccc(Cl)cc23)c[nH]1 | 3.36%
14 | O=C(NCCCCCCNCc1ccc(-c2ccccc2)cc1)Nc1ccc(Cl)c(Cl)c1 | 1.38%
15 | Cc1cccc(/C=C/C(=O)NC2CCC(N3CCC(c4ccccc4C)CC3)CC2)c1 (stereo not drawn) | -2.65%
16 | N#Cc1ccc2c(c1)CCN(CCC1CCC(NC(=O)c3ccc(-c4ccccc4)s3)CC1)CC2 (stereo not drawn) | 4.75%
17 | Cc1cccc(C(=O)Nc2ccnc(N3CCC(N(C)Cc4cccc(C#N)c4)CC3)c2)c1 | 4.5%
18 | O=C(Nc1cccc(C(F)(F)F)c1)c1ccc(S(=O)(=O)NCC2CCCN(CC3CCCCC3)C2)cc1 (stereo not drawn) | 1.23%
19 | COc1cccc(-c2ccc3c(-c4cccc(S(C)(=O)=O)c4)cnc(N)c3c2)c1 | 8.21%
20 | CCN(CC)CCNc1nccc(N(C)c2ccc(NC(=O)Nc3cc(C(F)(F)F)ccc3F)cc2)n1 | 5.98%

Row | Compound | inhibition
21 | COc1ccc(CNc2ccc3nc(N)nc(N)c3c2)cc1 | -2.31%
22 | CC1(C)N=C(N)N=C(N)N1OCc1cc2ccccc2cc1CON1C(N)=NC(N)=NC1(C)C | 1.9%
23 | COc1ccccc1Oc1c(N(C)S(=O)(=O)c2ccc(C(C)C)cc2)nc(C(F)(F)F)nc1N(C)S(=O)(=O)c1ccc(C(C)C)cc1 | 0.63%
24 | CS(=O)(=O)CCN(CCS(C)(=O)=O)Cc1ccc(-c2ccc3ncnc(Nc4ccc(OCc5cccc(F)c5)c(Cl)c4)c3c2)o1 | 2%
25 | COc1nc2c(CCN3CCC(NCc4ccc5c(c4)NCCO5)CC3)c(Cl)cnc2cc1F | 14.1%
26 | COc1ccc2nccc([C@@H](O)CN3CCC(NCCOc4cccc(F)c4F)CC3)c2c1 | 4.54%
27 | COc1ccc(-c2ccc(NC(=O)c3ccc(Cl)cc3)cc2)cc1CN1CCNCC1 | 1.97%
28 | CCn1cc(C=C2Oc3c(ccc(O)c3CN3CCCCC3)C2=O)c2ccccc21 | 5.49%
29 | COc1ccc(OC)c(C=NNc2nc3ccccc3[nH]2)c1 | 5.98%
30 | Cc1cccc2nc(-c3cccc(-c4cccc(CNCc5cnn(-c6ccccc6)n5)c4)c3)[nH]c12 | 0.8%
31 | CCCc1ccc(S(=O)(=O)NC2CCN(c3ccnc(Nc4ccc(OC)cc4)n3)C2)cc1 (stereo not drawn) | 8.11%
32 | CCCC(C)C(=O)N1CCOC(COCc2cccc(C(F)(F)F)c2)(c2ccc(Cl)cc2)C1 (stereo not drawn) | -0.83%
33 | CCN1CCN(c2cc(C)c3cc(NC(=O)c4ccc(C(C)(C)C)cc4)ccc3n2)CC1 | -0.6%
34 | NCc1cccc(-c2ccccc2CNC2CCN(Cc3ccccc3)CC2)c1 | 6%
35 | CCN1CCN(c2cc(C)c3cc(NC(=O)c4ccc(OC)c(OC)c4)ccc3n2)CC1 | 0.58%
36 | CCC[C@@H]([C@@H](Cc1ccc(C)s1)C(=O)N[C@@H](CNC(C)=O)C(=O)Nc1nccs1)N(O)C=O | 12%
37 | COc1ccc(NC(=O)NC2CCN(CCCCCNC(=O)/C=C/c3ccc(Cl)c(Cl)c3)CC2)cc1 | -1.04%
38 | COc1cc2nc(N3CCN(c4nc(N)c5cc(OC)c(OC)cc5n4)CC3)nc(N)c2cc1OC | 5.24%
39 | O=C(Nc1cccc([N+](=O)[O-])c1)Nc1ccc(Cl)c(C(F)(F)F)c1 | -1.69%

The molecules below were run against Hexose transporter 1 (Plasmodium falciparum) (UniProt O97467) (assay: ST_JUDE_LEISH: Cytotoxicity at 2uM final concentration against transgenic Leishmania Mexicana promastigotes LmPfHT that are glucose transport deficient and complemented with the Plasmodium falciparum hexose transporter. Activity is measured by DNA content using SYBR green in vitro).
Type: functional

Row | Compound | inhibition
40 | CCOC(=O)C(=CNc1ccc(Cc2cnc(N)nc2N)cc1CC)C(=O)OCC | 2.16%
41 | CN1CCN(CCCNCc2ccccc2-c2cccc(CNCc3ccc4c(c3)OCO4)c2)CC1 | -0.45%
42 | Cc1cc2ncn(-c3ccnc(N4CCN(CCCN5CCCC5)CC4)n3)c2cc1C | 3.43%
43 | COc1cccc(C(=O)Nc2sc3c(c2C(N)=O)CCCC3)c1OC | 8.04%
44 | O=C(/C=C/c1ccc(Cl)c(Cl)c1)NCCCCCN1CC[C@H](NC(=O)c2ccc3c(c2)OCO3)C1 | 5.13%
45 | O=C(Cc1cccc(O)c1)Nc1ccc(-c2cccc(-c3nc4cc(C(F)(F)F)ccc4[nH]3)c2)cc1 | 1.54%
46 | COc1cc2nc(Nc3ccc(N4CCOCC4)cc3)nc(N)c2cc1OC | 2.3%
47 | O=S(=O)(Nc1ccc(CCN2CCC(N3CCCCC3)CC2)cc1)c1ccc2ccccc2c1 | 11.2%
48 | N#Cc1ccc(-c2ccc(C(=O)NCCCCN3CCC(n4cnc5ccccc54)CC3)cc2)cc1 | 3.72%
49 | OCCCCCCNc1ccnc2[nH]c3ccc(I)cc3c12 | 6.33%
50 | COc1ccc(-c2nc3ccc(C)nc3nc2-c2ccc(OC)cc2)cc1 | 3.91%
51 | CCN(CC)CCCN(CCCN(CC)CC)c1cc(C)nc(Nc2ccc3cc(Br)ccc3c2)n1 | 4.9%
52 | O=c1ccc(CNc2nc(NCCc3ccccc3)nc3ccc(Cl)cc23)c[nH]1 | 3.7%
53 | O=C(NCCCCCCNCc1ccc(-c2ccccc2)cc1)Nc1ccc(Cl)c(Cl)c1 | 0.96%
54 | Cc1cccc(/C=C/C(=O)NC2CCC(N3CCC(c4ccccc4C)CC3)CC2)c1 (stereo not drawn) | -2.79%
55 | N#Cc1ccc2c(c1)CCN(CCC1CCC(NC(=O)c3ccc(-c4ccccc4)s3)CC1)CC2 (stereo not drawn) | 3.75%
56 | Cc1cccc(C(=O)Nc2ccnc(N3CCC(N(C)Cc4cccc(C#N)c4)CC3)c2)c1 | 5.56%
57 | O=C(Nc1cccc(C(F)(F)F)c1)c1ccc(S(=O)(=O)NCC2CCCN(CC3CCCCC3)C2)cc1 (stereo not drawn) | 0.41%
58 | COc1cccc(-c2ccc3c(-c4cccc(S(C)(=O)=O)c4)cnc(N)c3c2)c1 | 5.42%
59 | CCN(CC)CCNc1nccc(N(C)c2ccc(NC(=O)Nc3cc(C(F)(F)F)ccc3F)cc2)n1 | 2.93%

Row | Compound | inhibition
60 | COc1ccc(CNc2ccc3nc(N)nc(N)c3c2)cc1 | 1.62%
61 | CC1(C)N=C(N)N=C(N)N1OCc1cc2ccccc2cc1CON1C(N)=NC(N)=NC1(C)C | 1.86%
62 | COc1ccccc1Oc1c(N(C)S(=O)(=O)c2ccc(C(C)C)cc2)nc(C(F)(F)F)nc1N(C)S(=O)(=O)c1ccc(C(C)C)cc1 | 1.97%
63 | CS(=O)(=O)CCN(CCS(C)(=O)=O)Cc1ccc(-c2ccc3ncnc(Nc4ccc(OCc5cccc(F)c5)c(Cl)c4)c3c2)o1 | 2.02%
64 | COc1nc2c(CCN3CCC(NCc4ccc5c(c4)NCCO5)CC3)c(Cl)cnc2cc1F | 9.24%
65 | COc1ccc2nccc([C@@H](O)CN3CCC(NCCOc4cccc(F)c4F)CC3)c2c1 | 4.96%
66 | COc1ccc(-c2ccc(NC(=O)c3ccc(Cl)cc3)cc2)cc1CN1CCNCC1 | 2.41%
67 | CCn1cc(C=C2Oc3c(ccc(O)c3CN3CCCCC3)C2=O)c2ccccc21 | 4.09%
68 | COc1ccc(OC)c(C=NNc2nc3ccccc3[nH]2)c1 | 5.18%
69 | Cc1cccc2nc(-c3cccc(-c4cccc(CNCc5cnn(-c6ccccc6)n5)c4)c3)[nH]c12 | 1.43%
70 | CCCc1ccc(S(=O)(=O)NC2CCN(c3ccnc(Nc4ccc(OC)cc4)n3)C2)cc1 (stereo not drawn) | 9.89%
71 | CCCC(C)C(=O)N1CCOC(COCc2cccc(C(F)(F)F)c2)(c2ccc(Cl)cc2)C1 (stereo not drawn) | 0.15%
72 | CCN1CCN(c2cc(C)c3cc(NC(=O)c4ccc(C(C)(C)C)cc4)ccc3n2)CC1 | 2.13%
73 | NCc1cccc(-c2ccccc2CNC2CCN(Cc3ccccc3)CC2)c1 | 5.52%
74 | CCN1CCN(c2cc(C)c3cc(NC(=O)c4ccc(OC)c(OC)c4)ccc3n2)CC1 | 0.53%
75 | CCC[C@@H]([C@@H](Cc1ccc(C)s1)C(=O)N[C@@H](CNC(C)=O)C(=O)Nc1nccs1)N(O)C=O | 9.56%
76 | COc1ccc(NC(=O)NC2CCN(CCCCCNC(=O)/C=C/c3ccc(Cl)c(Cl)c3)CC2)cc1 | -0.81%
77 | COc1cc2nc(N3CCN(c4nc(N)c5cc(OC)c(OC)cc5n4)CC3)nc(N)c2cc1OC | 4.56%
78 | O=C(Nc1cccc([N+](=O)[O-])c1)Nc1ccc(Cl)c(C(F)(F)F)c1 | 1.56%
